This excerpt belongs to a sample that is enriched for the strongest signals.
Tests used:
Test in all cases: glycan array binding signal (z-score within array); higher = stronger binding
Conditions in all cases: glycan notation: IUPAC condensed, linker removed
[1] = target: Fuc(a1-2)Gal(b1-4)GlcNAc(b1-3)Gal(b1-4)GlcNAc(b1-3)Gal(b1-4)GlcNAc
Method in brief: (§1)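 The binding signal is a Z-score computed within each array and averaged over linkers. Arrays of the same protein sequence at different concentrations or buffers were also averaged together. Data originate from 3228 arrays in the Consortium for Functional Glycomics database, kept only where the protein sequence was available.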

[2] = target: Fuc(a1-2)Gal(b1-4)[Fuc(a1-3)]GlcNAc(b1-2)Man(a1-6)[Fuc(a1-2)Gal(b1-4)[Fuc(a1-3)]GlcNAc(b1-2)Man(a1-3)]Man(b1-4)GlcNAc(b1-4)[Fuc(a1-6)]GlcNAc
Method in brief: as §1

[3] = target: Fuc(a1-2)Gal6S(b1-3)GlcNAc6S
Method in brief: as §1

[4] = target: Fuc(a1-2)Gal6S(b1-4)Glc6S
Method in brief: as §1

[5] = target: Fuc(a1-2)[Gal(a1-3)]Gal(b1-4)[Fuc(a1-3)]Glc
Method in brief: as §1

[6] = target: Fuc(a1-3)[Gal(b1-4)]GlcNAc(b1-2)Man(a1-3)[Fuc(a1-3)[Gal(b1-4)]GlcNAc(b1-2)Man(a1-6)]Man(b1-4)GlcNAc(b1-4)[Fuc(a1-6)]GlcNAc
Method in brief: as §1

[7] = target: Fuc(a1-3)[GalNAc(b1-4)]GlcNAc
Method in brief: as §1

[8] = target: Gal(a1-3)Gal(b1-3)GlcNAc(b1-2)Man(a1-3)[Gal(a1-3)Gal(b1-3)GlcNAc(b1-2)Man(a1-6)]Man(b1-4)GlcNAc(b1-4)GlcNAc
Method in brief: as §1

[9] = target: Gal(a1-3)Gal(b1-3)GlcNAc(b1-3)GalNAc
Method in brief: as §1

[10] = target: Gal(a1-3)Gal(b1-4)GlcNAc(b1-3)GalNAc
Method in brief: as §1

[11] = target: Gal(a1-4)Gal(b1-3)GlcNAc(b1-2)Man(a1-3)[Gal(a1-4)Gal(b1-3)GlcNAc(b1-2)Man(a1-6)]Man(b1-4)GlcNAc(b1-4)GlcNAc
Method in brief: as §1

[12] = target: Gal(a1-4)Gal(b1-4)GlcNAc(b1-2)Man(a1-3)[Gal(a1-4)Gal(b1-4)GlcNAc(b1-2)Man(a1-6)]Man(b1-4)GlcNAc(b1-4)GlcNAc
Method in brief: as §1

[13] = target: Gal(b1-3)GlcNAc(b1-3)Gal(b1-4)GlcNAc
Method in brief: as §1

[14] = target: Gal(b1-3)GlcNAc(b1-3)Gal(b1-4)GlcNAc(b1-6)[Gal(b1-3)GlcNAc(b1-3)]Gal(b1-4)Glc
Method in brief: as §1

[15] = target: Gal(b1-3)GlcNAc(b1-3)GalNAc
Method in brief: as §1

[16] = target: Gal(b1-3)GlcNAc(b1-6)Gal(b1-4)GlcNAc
Method in brief: as §1

[17] = target: Gal(b1-4)GlcNAc(a1-6)Gal(b1-4)GlcNAc
Method in brief: as §1

[18] = target: Gal(b1-4)GlcNAc(b1-2)Man(a1-3)[Gal(b1-4)GlcNAc(b1-2)Man(a1-6)]Man(b1-4)GlcNAc(b1-4)[Fuc(a1-6)]GlcNAc
Method in brief: as §1

[19] = target: Gal(b1-4)GlcNAc(b1-2)Man(a1-6)Man(b1-4)GlcNAc(b1-4)GlcNAc
Method in brief: as §1

[20] = target: Gal(b1-4)GlcNAc(b1-3)Gal(b1-4)Glc
Method in brief: as §1

[21] = target: Gal(b1-4)GlcNAc(b1-6)Gal(b1-4)GlcNAc
Method in brief: as §1

[22] = target: GalNAc(b1-3)Gal(a1-4)Gal(b1-4)GlcNAc(b1-3)Gal(b1-4)Glc
Method in brief: as §1

[23] = target: GalNAc(b1-3)Gal(a1-6)Gal(b1-4)Glc
Method in brief: as §1

GlcA(b1-3)GlcNAc = target: GlcA(b1-3)GlcNAc
Method in brief: as §1

GlcA(b1-6)Gal = target: GlcA(b1-6)Gal
Method in brief: as §1

[24] = target: GlcNAc(a1-4)Gal(b1-4)GlcNAc(b1-3)Gal(b1-4)GlcNAc(b1-3)Gal(b1-4)GlcNAc
Method in brief: as §1

[25] = target: GlcNAc(a1-4)Gal(b1-4)GlcNAc(b1-3)Gal(b1-4)[Fuc(a1-3)]GlcNAc(b1-3)Gal(b1-4)[Fuc(a1-3)]GlcNAc
Method in brief: as §1

[26] = target: GlcNAc(b1-2)Man(a1-3)[GlcNAc(b1-2)Man(a1-6)]Man(b1-4)GlcNAc(b1-4)GlcNAc
Method in brief: as §1

[27] = target: GlcNAc(b1-2)[GlcNAc(b1-4)]Man(a1-3)[GlcNAc(b1-2)Man(a1-6)]Man(b1-4)GlcNAc(b1-4)GlcNAc
Method in brief: as §1

[28] = target: GlcNAc(b1-3)Gal(b1-4)GlcNAc
Method in brief: as §1

GlcNAc(b1-3)Man = target: GlcNAc(b1-3)Man
Method in brief: as §1

Man(a1-2)Man(a1-3)Man = target: Man(a1-2)Man(a1-3)Man
Method in brief: as §1

[29] = target: Man(a1-3)[Man(a1-6)]Man(a1-6)[Man(a1-2)Man(a1-3)]Man(b1-4)GlcNAc(b1-4)GlcNAc
Method in brief: as §1

[30] = target: Man(a1-3)[Man(a1-6)]Man(a1-6)[Man(a1-3)]Man
Method in brief: as §1

[31] = target: Man(a1-3)[Man(a1-6)]Man(b1-4)GlcNAc(b1-4)GlcNAc
Method in brief: as §1

[32] = target: Man(a1-3)[Man(a1-6)]Man(b1-4)GlcNAc(b1-4)[Fuc(a1-6)]GlcNAc
Method in brief: as §1

[33] = target: Neu5Ac(a2-3)Gal(b1-4)GlcNAc(b1-2)[Neu5Ac(a2-3)Gal(b1-4)GlcNAc(b1-6)]Man(a1-6)[Neu5Ac(a2-3)Gal(b1-4)GlcNAc(b1-2)Man(a1-3)]Man(b1-4)GlcNAc(b1-4)GlcNAc
Method in brief: as §1

[34] = target: Neu5Ac(a2-3)Gal(b1-4)GlcNAc(b1-3)Gal
Method in brief: as §1

[35] = target: Neu5Ac(a2-3)Gal(b1-4)GlcNAc6S
Method in brief: as §1

[36] = target: Neu5Ac(a2-6)Gal(b1-4)GlcNAc(b1-2)Man(a1-6)[GlcNAc(b1-2)Man(a1-3)]Man(b1-4)GlcNAc(b1-4)GlcNAc
Method in brief: as §1

[37] = target: Neu5Ac9Ac(a2-3)Gal(b1-3)GlcNAc
Method in brief: as §1

[38] = target: Neu5Gc(a2-3)Gal(b1-4)GlcNAc
Method in brief: as §1

B1: RVL (Remusatia vivipara), B5LYJ9 (protein)
chain: MAKLLLFLLPAILGLLVPRSAVALGTNYLLSGQTLDTEGHLKNGDFDLVMQDDCNLVLYNGNWQSNTANNGRDCKLTLTDYGELVIKNGDGSTVWKSGAQSVKGNYAAVVHPDGRLVVLGPSVFKIDPWVRGLNSLRFRNIPFTNNLLFSGQVLYGDGRLTAKNHQLVMQGDCNLVLYGGKYGWQSNTHGNGEHCFLRLNHKGELIIKDDDFKTIWSSRSSSKQGEYVLILQDDGFGVIYGPAIFETSSKRSIAAS
What does the source list for B1?
glycan array binding signal (z-score) [1]: -0.272; glycan array binding signal (z-score) [2]: 9.79; glycan array binding signal (z-score) [3]: 0.483; glycan array binding signal (z-score) [4]: -0.151; glycan array binding signal (z-score) [5]: -0.32; glycan array binding signal (z-score) [6]: 0.076; glycan array binding signal (z-score) [7]: -0.292; glycan array binding signal (z-score) [8]: 0.313; glycan array binding signal (z-score) [9]: -0.166; glycan array binding signal (z-score) [10]: -0.178; glycan array binding signal (z-score) [11]: 1.75; glycan array binding signal (z-score) [12]: 1.93; glycan array binding signal (z-score) [13]: -0.252; glycan array binding signal (z-score) [14]: -0.574; glycan array binding signal (z-score) [15]: -0.055; glycan array binding signal (z-score) [16]: 0.004; glycan array binding signal (z-score) [17]: -0.142; glycan array binding signal (z-score) [18]: 7.05; glycan array binding signal (z-score) [19]: -0.136; glycan array binding signal (z-score) [20]: -0.252; glycan array binding signal (z-score) [21]: -0.216; glycan array binding signal (z-score) [22]: -0.066; glycan array binding signal (z-score) [23]: -0.17; glycan array binding signal (z-score) (GlcA(b1-3)GlcNAc): -0.098; glycan array binding signal (z-score) (GlcA(b1-6)Gal): -0.23; glycan array binding signal (z-score) [24]: 0.124; glycan array binding signal (z-score) [25]: 0.3; glycan array binding signal (z-score) [26]: 0.913; glycan array binding signal (z-score) [27]: 2.4; glycan array binding signal (z-score) [28]: -0.145; glycan array binding signal (z-score) (GlcNAc(b1-3)Man): -0.227; glycan array binding signal (z-score) (Man(a1-2)Man(a1-3)Man): -0.197; glycan array binding signal (z-score) [29]: 3.91; glycan array binding signal (z-score) [30]: 0.224; glycan array binding signal (z-score) [31]: 3.8; glycan array binding signal (z-score) [32]: 6.15; glycan array binding signal (z-score) [33]: 3.54; glycan array binding signal (z-score) [34]: -0.103; glycan array binding signal (z-score) [35]: -0.033; glycan array binding signal (z-score) [36]: -0.207; glycan array binding signal (z-score) [37]: -0.284; glycan array binding signal (z-score) [38]: -0.111

From the supplement of paper PMC8728848
